The results in this text go back to PubChem BioAssay AID777 (Sanford-Burnham Center for Chemical Genomics, 2007).

Each structure is given as a SMILES string. In all, about 96,000 compounds went through this assay and about 19,000 (20%) were called active. The list is a sample of the results. Values without a mark were called inactive.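 Rule for the calls: active = blocking of liver enzyme CYP2C9 beyond about 50% at 5 µM (limit read from the data); inactive = the rest.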

For the assay, the target named is Cytochrome P450 2C9 (Homo sapiens) (UniProt P11712). As to the kind of experiment: blockers of cytochrome P450 2C9 activity – biochemical, luminescence, ADME assay, primary screen (AID 777). Conditions: CYP2C9 Supersomes, luciferin-H conversion, at 5 µM, hits give high values.
Sequence of Cytochrome P450 2C9 (Homo sapiens) (P11712 whole entry, looked up): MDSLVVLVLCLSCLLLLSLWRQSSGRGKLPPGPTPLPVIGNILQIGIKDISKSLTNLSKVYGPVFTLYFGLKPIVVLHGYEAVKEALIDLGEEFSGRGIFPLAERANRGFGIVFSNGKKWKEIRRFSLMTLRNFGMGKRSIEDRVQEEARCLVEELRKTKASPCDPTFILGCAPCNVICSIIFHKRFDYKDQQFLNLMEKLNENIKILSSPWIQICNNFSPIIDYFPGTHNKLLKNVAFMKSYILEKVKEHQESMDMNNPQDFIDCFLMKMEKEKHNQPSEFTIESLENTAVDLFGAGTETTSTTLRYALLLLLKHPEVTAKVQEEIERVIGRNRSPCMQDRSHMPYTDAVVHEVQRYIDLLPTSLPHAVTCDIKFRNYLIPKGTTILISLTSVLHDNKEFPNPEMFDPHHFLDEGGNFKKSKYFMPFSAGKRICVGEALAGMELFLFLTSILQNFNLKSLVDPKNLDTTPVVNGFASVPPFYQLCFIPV
The term inhibition denotes the change of the read-out against control, counted positive when it falls. For `O=C(CCc1ccccc1)Nc1cccc(-c2nnc(-c3ccco3)o2)c1`, the inhibition is 19.3%.
The value for `COc1ccc(C(=O)Nc2ccc(S(=O)(=O)NC(C)C)cc2)cc1` was 34.1%.
The value for `CCCOc1ccc(Cn2c(O)cc(=O)[nH]c2=O)cc1` was -7.9%; that for `Cc1c2cn[nH]c(=O)c2c(C)n1Cc1ccc(F)cc1` was 6.2%.
The value for `Cc1cccc(N2CCN(S(=O)(=O)c3ccc4[nH]c(=O)c(=O)[nH]c4c3)CC2C)c1` (stereo not drawn) was 52.5% (active); that for `CS(=O)(=O)NCc1ccc(C(=O)NCc2ccccc2)cc1` was -6.7%; that for `CCN1CCCC1CNC(=O)c1cc2c(=O)n(C)c3ccccc3c2n1C` (stereo not drawn) was 8.3%.
`Cc1cccc(OCc2nnc(SCn3nnc4ccccc4c3=O)o2)c1`: the inhibition was 35.9%.
The value for `CN1CCN(CC(O)COCc2ccc3c(c2)OCO3)CC1` (stereo not drawn) was -13.3%; that for `CCOC(=O)/C(C#N)=C/c1ccc(OCC(=O)Nc2ccccc2)c(OC)c1` was 14.7%; that for `COC(=O)[C@@H](NC(=O)NCc1cccc(OC)c1)C(C)C` was -12.5%.
In the case of `COc1ccc(C2Nc3ccccc3C(=O)N2Cc2ccccc2)cc1Cn1nnc2ccccc21` (stereo not drawn), the inhibition was 93.5% (active).
To `Cc1nn(Cc2ccc(C(=O)N3N=C(C(F)F)CC3(O)C(F)F)cc2)c(C)c1[N+](=O)[O-]` (stereo not drawn) belongs 25.2%; to `O=C1CC(C(F)(F)C(F)(F)C(F)(F)C(F)(F)F)=Nc2ccccc2N1`, 9%.
To `CC(C)N(c1ccccc1)c1ncnc(NCCC(=O)O)c1[N+](=O)[O-]` belongs -1.4%.
With `Fc1ccccc1C(c1nnnn1Cc1ccc2c(c1)OCO2)N1CCN(Cc2ccccc2)CC1` (stereo not drawn), the inhibition is 45.6%.
To `Oc1ccc(-c2csc(Nc3cccnc3)n2)cc1` belongs 37.6%.
The value for `CCOC(=O)Cc1csc(NC(NC(=O)OCC)(C(F)(F)F)C(F)(F)F)n1` was 22.3%; that for `O=C(O)[C@@H]1CCCN1c1ncnc2sc3c(c12)CCC3` was 4.9%; that for `COc1ccccc1-c1nc(C(F)(F)F)c(OC)o1` was 17%.
Take `CCOc1ccc2c(c1)cc(CN(C(=O)CC)C1CCCCC1)c1nnnn12`: the inhibition is 35.6%.
Consider `Cc1ccccc1-c1nnn(CC(=O)c2ccc(S(=O)(=O)N3CCCC3)cc2)n1`, for which the inhibition is 9%.
To `Cc1ccc2nc(/C(C#N)=C\c3ccc(OC(=O)c4cccs4)cc3)[nH]c2c1` belongs 81.3% (active).
The value for `O=C(CS(=O)(=O)Cc1ccccc1)Nc1cccnc1` was -3.4%.
The value for `OC(COCCC12CC3CC(CC(C3)C1)C2)CN1CCCCC1` (stereo not drawn) was 3.4%; that for `COc1cccc(NC(=O)C2CCCN2C(=O)OCc2ccccc2)c1` (stereo not drawn) was 15.8%; that for `O=C(/C=C/c1ccccc1)N/C(=C/c1ccccc1)C(=O)Nc1ccccc1O` was 62.7% (active).
In the case of `O=C1c2ccccc2C(=O)c2c1cccc2N1CCN(Cc2ccccc2)CC1`, the inhibition was 64.6% (active).
For `CCc1nc(C)cn1S(=O)(=O)c1cc(OC)c(C)cc1C`, the inhibition is 7.6%.
To `CC1=C(C(=O)Nc2ccc(Cl)cc2)C(c2ccco2)NC(=O)N1` (stereo not drawn) belongs 0.4%; to `C/C(CC(O)(/C=N/O)c1ccccc1)=N\O` (stereo not drawn), -33%.
Consider `CCCc1nc(-c2ccccc2O)n(-c2ccccc2)n1`, for which the inhibition is -16.7%.
Turning to `C=CCN1C(=O)C(O)(CC(=O)c2ccc(Cl)cc2)c2ccccc21` (stereo not drawn), the inhibition is 67.9% (active).
The value for `CC(C)c1ccc(-c2noc(C3CCCN(S(C)(=O)=O)C3)n2)cc1` (stereo not drawn) was 52.2% (active).
To `CCCCOc1ccc(-c2nnc(-c3ccco3)o2)cc1` belongs 19.4%; to `CCC(=O)Nc1nc(OC)cc(OC)n1`, 2.1%; to `COC(=O)CNC(c1ccccc1Cl)c1cc(Br)ccc1NC(=O)CCN1CCOCC1` (stereo not drawn), 7.3%.
To `CCCOc1ccc(C2NC(=O)NC(c3ccccc3)=C2C(C)=O)cc1OCC` (stereo not drawn) belongs 37.3%.
Turning to `Fc1ccc(Br)cc1/C=N/n1cnnc1`, the inhibition is 6.6%.
The value for `Cn1c(C(=O)NCCN2CCc3ccccc3C2)cc2c(=O)[nH]c3ccccc3c21` was 20%.
The value for `COc1cc(OC)cc(C(=O)NCCSCc2ccco2)c1` was -1.5%; that for `CCN(CC(=O)Nc1ccc2c(c1)OCCO2)Cc1cc(=O)oc2cc(C)c(C)cc12` was 93% (active); that for `NC(=O)C1CC=CCC1C(=O)OCC(Cl)=C(Cl)Cl` (stereo not drawn) was 2.9%.
Take `Cc1ccccc1C(=O)Nc1cccc(-c2nnc(SCC(=O)O)n2C)c1`: the inhibition is -11.4%.
On to `CCc1ccccc1N(CC(=O)N1CCN(c2ccccc2F)CC1)S(C)(=O)=O`, for which the inhibition was 2.9%.
To `CC(C)Cc1nc(N2CCOCC2)c(C#N)c2c1CCC2` belongs 39.5%.
The value for `COc1ccc(OC)c(NC(=O)Cn2c(=O)oc3ccccc32)c1` was 26.9%; that for `CC1(C)Cc2nc3sc4c(SCC(=O)NC(c5ccccc5)c5ccccc5)ncnc4c3cc2CO1` was 20.2%; that for `Cc1cccc(NC(=O)CSC(N)=O)c1C` was 7.1%.
The value for `COc1ccc(Br)cc1S(=O)(=O)N1CCN=C1C` was -27.3%.
For the compound `O=C(Nc1ccc2oc(-c3ccc4ccccc4c3)nc2c1)c1cccs1`, the inhibition was 27.5%.
The value for `COc1ccc(Cc2nnc(SC)[nH]c2=O)cc1` was 37.8%; that for `CS(=O)(=O)c1sc2nc(-c3ccccc3)cc(-c3ccccc3)c2c1N` was 19%.
To `CCOC(=O)C1CCN(C(=O)Nc2ccc(Cl)cc2)CC1` belongs 53.3% (active); to `C=C(C)C(=O)Nc1cccc(C(C)=O)c1`, 1.4%; to `C=CCn1c(Cn2nnc3ccccc32)nnc1SCC(=O)N/N=C/c1cc(Br)cc(OC)c1O`, 54% (active).
`Cc1cccc2nc(CNc3ccc(F)cc3)cn12`: the inhibition is 38.8%.
Take `COc1ccc(/C=C(\NC(=O)c2ccc(OC)c(OC)c2)C(=O)NCCc2c[nH]c3ccccc23)cc1`: the inhibition is 42.3%.
The value for `Cc1cc(C)cc(N(CC(=O)N2CC=C(c3ccccc3)CC2)S(=O)(=O)c2c(C)noc2C)c1` was 90.8% (active); that for `Cn1c(=NC(=O)CSCC(=O)N2CCOCC2)sc2ccccc21` was -13.1%.
For the compound `CC(=O)Nc1ccc(S(=O)(=O)N2CCCC2C(=O)O)cc1` (stereo not drawn), the inhibition was -11.7%.
The value for `Cc1ccc(-c2nn(-c3ccccc3)cc2/C=N/NC(=O)c2ccc3c(c2)OCO3)cc1` was 76.1% (active); that for `CC1=Nn2c(nnc2-c2ccccc2)SC1` was -4.9%.
